Holding throughout (experiment): DAPPL (digital affinity profiling via proximity ligation, sequencing); 10 mM Tris-HCl pH 7.5, 50 mM NaCl, 1 mM DTT, 4% glycerol, room temperature, 30 min; GST-TFs on glutathione beads, 16-mer random dsDNA library, 0.1% formaldehyde crosslink after washing; high values mean tight binding
Holding throughout (settings): protein: recombinant; tags: N-terminal GST; dsDNA, one strand shown

In one experiment the target is T1, ELK1 (Homo sapiens, UniProt P19419 1-428).
T1 sequence: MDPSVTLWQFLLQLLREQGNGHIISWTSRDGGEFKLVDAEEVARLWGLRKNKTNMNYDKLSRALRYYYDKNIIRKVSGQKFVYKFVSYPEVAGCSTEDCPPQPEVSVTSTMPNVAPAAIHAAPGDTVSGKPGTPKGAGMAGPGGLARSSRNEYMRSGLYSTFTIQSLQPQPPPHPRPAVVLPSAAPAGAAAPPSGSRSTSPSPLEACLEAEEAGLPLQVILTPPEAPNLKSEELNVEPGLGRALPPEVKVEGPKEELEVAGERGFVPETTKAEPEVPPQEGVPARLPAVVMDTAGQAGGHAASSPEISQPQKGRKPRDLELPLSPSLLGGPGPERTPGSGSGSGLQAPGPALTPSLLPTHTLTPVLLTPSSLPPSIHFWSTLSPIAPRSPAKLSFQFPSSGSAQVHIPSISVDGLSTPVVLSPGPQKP
The method in brief:
(§1)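 Human transcription factors carrying a GST fusion were produced in yeast, bound to glutathione beads, tagged with DNA barcodes and pooled together with a tag-only sample. Each pool was held with 200 nmole of a random double-stranded 16-mer DNA library in Tris/NaCl/DTT/glycerol buffer for 30 min at room temperature, then washed, crosslinked in 0.1% formaldehyde, proximity-ligated with BsaI/T4 ligase (1 h, 37 °C), PCR-amplified and sequenced on an Illumina NextSeq500. Binding signal is the read frequency of each hexamer for a given factor divided by its frequency in the tag-only sample.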

A further experiment concerns the target ELF1 (Homo sapiens, UniProt P32519 1-619). The method in brief: as §1
The target of the next experiment is T2, EHF (Homo sapiens, UniProt Q9NZC4 1-300).
T2 sequence: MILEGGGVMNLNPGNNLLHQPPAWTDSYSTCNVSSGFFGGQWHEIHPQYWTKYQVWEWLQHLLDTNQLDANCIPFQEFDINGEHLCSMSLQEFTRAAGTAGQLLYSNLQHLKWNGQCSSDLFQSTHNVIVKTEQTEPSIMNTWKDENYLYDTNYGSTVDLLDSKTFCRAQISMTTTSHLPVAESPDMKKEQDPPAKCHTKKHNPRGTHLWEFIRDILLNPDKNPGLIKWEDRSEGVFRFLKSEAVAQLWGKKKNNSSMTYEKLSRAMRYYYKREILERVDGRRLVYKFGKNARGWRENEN
The method in brief:
as §1

A further experiment deals with SPIB (Homo sapiens, UniProt Q01892 1-262). The gist of the method:
as §1

The next experiment addresses T3, ELK3 (Homo sapiens, UniProt P41970 1-407).
T3 sequence: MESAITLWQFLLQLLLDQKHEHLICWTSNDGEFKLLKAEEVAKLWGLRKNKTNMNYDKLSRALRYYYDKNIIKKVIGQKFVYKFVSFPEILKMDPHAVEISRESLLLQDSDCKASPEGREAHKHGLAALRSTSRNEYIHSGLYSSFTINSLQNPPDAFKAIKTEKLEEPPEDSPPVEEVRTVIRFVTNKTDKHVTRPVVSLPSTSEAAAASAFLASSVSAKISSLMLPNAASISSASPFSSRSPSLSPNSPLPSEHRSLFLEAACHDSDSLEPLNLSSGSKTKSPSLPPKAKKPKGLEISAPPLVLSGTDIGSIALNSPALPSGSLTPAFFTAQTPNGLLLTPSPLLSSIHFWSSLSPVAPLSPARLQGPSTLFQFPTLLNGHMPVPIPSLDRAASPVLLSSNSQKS
The method in brief:
as §1

In a further experiment the target is T4, FEV (Homo sapiens, UniProt Q99581 1-238).
T4 sequence: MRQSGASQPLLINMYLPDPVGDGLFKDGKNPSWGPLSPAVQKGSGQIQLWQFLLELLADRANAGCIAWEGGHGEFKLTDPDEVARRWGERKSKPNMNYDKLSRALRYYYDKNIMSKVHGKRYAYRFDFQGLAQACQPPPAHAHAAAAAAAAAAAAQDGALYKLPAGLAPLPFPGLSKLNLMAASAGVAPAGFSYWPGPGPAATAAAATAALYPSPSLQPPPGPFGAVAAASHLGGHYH
The method in brief: as §1

In the next experiment the target is T5, ELK4 (Homo sapiens, UniProt P28324-2 1-405).
T5 sequence: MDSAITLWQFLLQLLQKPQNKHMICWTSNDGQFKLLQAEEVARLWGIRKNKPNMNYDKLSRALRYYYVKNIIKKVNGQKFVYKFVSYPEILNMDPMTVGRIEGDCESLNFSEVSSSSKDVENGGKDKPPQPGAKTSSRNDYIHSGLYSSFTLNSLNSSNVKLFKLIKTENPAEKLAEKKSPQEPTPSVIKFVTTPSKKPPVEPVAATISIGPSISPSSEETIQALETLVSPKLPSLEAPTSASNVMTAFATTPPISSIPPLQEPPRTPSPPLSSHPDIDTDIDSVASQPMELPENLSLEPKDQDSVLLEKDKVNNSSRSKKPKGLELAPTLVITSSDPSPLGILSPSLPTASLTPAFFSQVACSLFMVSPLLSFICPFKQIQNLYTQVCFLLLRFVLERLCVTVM
The gist of the method: as §1

Another experiment has as its target ETV1 (Homo sapiens, UniProt P50549 1-477). The method in brief: as §1
Another experiment deals with T6, ETV3L (Homo sapiens, UniProt Q6ZN32 1-361).
T6 sequence: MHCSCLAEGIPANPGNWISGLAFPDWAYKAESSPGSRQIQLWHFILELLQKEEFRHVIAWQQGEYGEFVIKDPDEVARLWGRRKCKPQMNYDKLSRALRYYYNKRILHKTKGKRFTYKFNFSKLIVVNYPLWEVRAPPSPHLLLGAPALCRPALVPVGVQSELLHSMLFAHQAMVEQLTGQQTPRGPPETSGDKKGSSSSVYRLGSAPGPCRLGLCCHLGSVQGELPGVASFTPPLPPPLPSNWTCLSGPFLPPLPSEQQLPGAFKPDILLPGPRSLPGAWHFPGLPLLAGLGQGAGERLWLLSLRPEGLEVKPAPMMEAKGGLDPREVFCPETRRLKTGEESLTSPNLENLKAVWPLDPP
The gist of the method:
as §1

The target in a further experiment is T7, ETS2 (Homo sapiens, UniProt P15036 1-469).
T7 sequence: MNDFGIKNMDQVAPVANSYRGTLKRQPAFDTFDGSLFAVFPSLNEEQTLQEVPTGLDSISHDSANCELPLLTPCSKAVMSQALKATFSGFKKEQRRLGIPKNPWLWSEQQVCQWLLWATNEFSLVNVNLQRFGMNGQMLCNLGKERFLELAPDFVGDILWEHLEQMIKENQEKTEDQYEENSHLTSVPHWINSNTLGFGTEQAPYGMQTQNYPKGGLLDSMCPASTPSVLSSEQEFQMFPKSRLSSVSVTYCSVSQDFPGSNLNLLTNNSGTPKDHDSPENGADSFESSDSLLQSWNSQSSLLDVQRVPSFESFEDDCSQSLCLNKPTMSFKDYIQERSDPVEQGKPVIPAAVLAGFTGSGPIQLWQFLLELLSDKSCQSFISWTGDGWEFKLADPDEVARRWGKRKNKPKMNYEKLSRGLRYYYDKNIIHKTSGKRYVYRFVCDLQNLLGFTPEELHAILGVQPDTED
The gist of the method: as §1

For a further experiment, the target named is T8, SPDEF (Homo sapiens, UniProt O95238 1-335).
T8 sequence: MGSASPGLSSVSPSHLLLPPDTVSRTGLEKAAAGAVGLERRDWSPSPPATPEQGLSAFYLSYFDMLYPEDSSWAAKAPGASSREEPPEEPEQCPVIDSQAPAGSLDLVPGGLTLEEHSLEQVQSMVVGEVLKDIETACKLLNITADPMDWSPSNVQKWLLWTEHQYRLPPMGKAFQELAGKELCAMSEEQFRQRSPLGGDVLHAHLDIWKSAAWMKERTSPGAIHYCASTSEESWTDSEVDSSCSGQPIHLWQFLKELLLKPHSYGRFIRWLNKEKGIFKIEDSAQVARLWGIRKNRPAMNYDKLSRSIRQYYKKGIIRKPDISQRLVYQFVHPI
The method in brief:
as §1

Sequence of ELF1 (P32519 whole entry): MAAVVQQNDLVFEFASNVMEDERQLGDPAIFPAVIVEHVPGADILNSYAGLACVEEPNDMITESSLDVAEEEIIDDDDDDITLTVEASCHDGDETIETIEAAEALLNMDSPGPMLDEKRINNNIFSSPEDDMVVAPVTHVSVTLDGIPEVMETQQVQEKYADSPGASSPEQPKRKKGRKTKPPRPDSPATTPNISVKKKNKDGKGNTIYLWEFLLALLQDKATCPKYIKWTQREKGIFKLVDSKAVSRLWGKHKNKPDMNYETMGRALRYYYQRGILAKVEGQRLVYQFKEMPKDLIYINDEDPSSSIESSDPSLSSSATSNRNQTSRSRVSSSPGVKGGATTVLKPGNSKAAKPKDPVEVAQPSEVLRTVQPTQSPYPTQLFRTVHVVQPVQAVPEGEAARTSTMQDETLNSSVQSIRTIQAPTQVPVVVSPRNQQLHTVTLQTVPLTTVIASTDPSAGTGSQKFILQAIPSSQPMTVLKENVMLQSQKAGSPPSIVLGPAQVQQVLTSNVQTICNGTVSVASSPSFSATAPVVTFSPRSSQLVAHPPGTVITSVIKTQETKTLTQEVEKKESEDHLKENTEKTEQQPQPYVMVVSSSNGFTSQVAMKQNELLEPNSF
Sequence of ETV1 (P50549 whole entry): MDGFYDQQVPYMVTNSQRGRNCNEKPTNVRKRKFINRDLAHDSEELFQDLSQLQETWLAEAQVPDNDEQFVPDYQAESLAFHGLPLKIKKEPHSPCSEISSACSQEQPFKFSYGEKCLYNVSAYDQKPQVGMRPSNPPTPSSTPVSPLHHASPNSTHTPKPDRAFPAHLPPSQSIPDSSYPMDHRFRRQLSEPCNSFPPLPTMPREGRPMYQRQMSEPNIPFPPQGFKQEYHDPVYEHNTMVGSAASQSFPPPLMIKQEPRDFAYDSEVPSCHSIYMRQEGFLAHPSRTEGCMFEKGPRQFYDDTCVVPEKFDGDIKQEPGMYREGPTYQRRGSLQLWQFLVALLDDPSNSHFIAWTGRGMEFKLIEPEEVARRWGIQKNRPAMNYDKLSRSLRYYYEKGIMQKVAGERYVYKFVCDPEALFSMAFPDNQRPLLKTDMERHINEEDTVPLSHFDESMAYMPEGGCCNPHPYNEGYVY
Sequence of SPIB (Q01892 whole entry): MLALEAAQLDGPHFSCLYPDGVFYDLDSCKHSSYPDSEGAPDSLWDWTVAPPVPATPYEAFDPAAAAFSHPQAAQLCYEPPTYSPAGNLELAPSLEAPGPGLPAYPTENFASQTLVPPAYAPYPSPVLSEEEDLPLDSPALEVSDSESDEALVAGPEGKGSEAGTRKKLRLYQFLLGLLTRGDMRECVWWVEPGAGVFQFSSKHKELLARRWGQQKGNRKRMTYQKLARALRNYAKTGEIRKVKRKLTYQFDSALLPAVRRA

Turning to CCACCA, the binding signal in the experiment with ELK1 is 1.04 fold enrichment (6-mer frequency, TF over GST control); with ELF1 it was 1.12 fold enrichment (6-mer frequency, TF over GST control); in the experiment with EHF, 1.04 fold enrichment (6-mer frequency, TF over GST control); in the experiment with SPIB, 1.08 fold enrichment (6-mer frequency, TF over GST control); with ELK3, 1.03 fold enrichment (6-mer frequency, TF over GST control); with FEV it was 1.04 fold enrichment (6-mer frequency, TF over GST control). For the same sequence, the binding signal in the experiment with ELK4 is 1.14 fold enrichment (6-mer frequency, TF over GST control); with ETV1, 1.02 fold enrichment (6-mer frequency, TF over GST control); with ETV3L, 1.04 fold enrichment (6-mer frequency, TF over GST control); in the experiment with ETS2 it was 1.05 fold enrichment (6-mer frequency, TF over GST control); with SPDEF, 1.01 fold enrichment (6-mer frequency, TF over GST control).

Values taken from article PMC7862700, “An all-to-all approach to the identification of sequence-specific readers for epigenetic DNA modifications on cytosine”.
